Data: PubChem BioAssay (EPA / NIEHS)
Records with an inconclusive call do not appear. Activity calls are given as the source filed them. How the source made its calls, unless noted: active means hit-call score of the fitted dose curve at least 0.9, where 1 is the maximum; inconclusive means response in the unintended direction; inactive means score below 0.9.

Biological target: PGR (gene 5241) (UniProt P06401)
Assay: TOX21_PR_BLA_Followup_Agonist_ratio: Tox21 HEK293 Progesterone Receptor (PR) Agonism Beta-lactamase Follow-Up Assay, Ratio (AID 2283933)
In short: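 PR-UAS-bla HEK293T cells in medium with 2% charcoal-stripped FBS were dosed after 6 h plating and incubated 16 h at 37C. LiveBLAzer FRET substrate was added for 2 h at room temperature. Cleaved/uncleaved substrate ratio fitted against DMSO; CellTiter-Glo viability run in the same wells.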

Chain of PGR (gene 5241) (P06401 whole entry, looked up): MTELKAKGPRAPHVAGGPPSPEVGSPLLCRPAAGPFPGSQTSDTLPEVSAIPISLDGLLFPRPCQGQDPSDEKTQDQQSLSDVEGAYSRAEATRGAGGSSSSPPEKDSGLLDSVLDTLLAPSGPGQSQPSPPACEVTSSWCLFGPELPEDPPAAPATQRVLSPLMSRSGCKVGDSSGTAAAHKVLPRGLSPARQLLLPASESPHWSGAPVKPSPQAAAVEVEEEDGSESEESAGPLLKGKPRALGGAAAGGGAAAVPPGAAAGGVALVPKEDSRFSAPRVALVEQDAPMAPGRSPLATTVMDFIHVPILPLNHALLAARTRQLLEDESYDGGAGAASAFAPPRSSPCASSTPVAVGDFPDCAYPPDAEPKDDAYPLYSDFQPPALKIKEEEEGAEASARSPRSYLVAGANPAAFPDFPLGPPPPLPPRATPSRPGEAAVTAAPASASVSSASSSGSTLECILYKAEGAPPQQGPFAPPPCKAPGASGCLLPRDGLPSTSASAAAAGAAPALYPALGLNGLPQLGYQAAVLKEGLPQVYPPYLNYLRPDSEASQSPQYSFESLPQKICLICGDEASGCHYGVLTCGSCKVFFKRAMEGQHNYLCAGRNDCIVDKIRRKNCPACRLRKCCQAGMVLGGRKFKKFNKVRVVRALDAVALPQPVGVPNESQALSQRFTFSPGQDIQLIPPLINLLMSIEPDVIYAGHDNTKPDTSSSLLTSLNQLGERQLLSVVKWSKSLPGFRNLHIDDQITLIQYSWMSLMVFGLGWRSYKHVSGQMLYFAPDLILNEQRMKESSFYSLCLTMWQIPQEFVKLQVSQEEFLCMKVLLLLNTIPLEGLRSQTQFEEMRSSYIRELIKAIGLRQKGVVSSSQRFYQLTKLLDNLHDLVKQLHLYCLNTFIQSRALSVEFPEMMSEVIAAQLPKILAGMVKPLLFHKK

Structure (SMILES)	outcome	AC50
CCCc1c(OCCCOc2ccc(OCC(=O)O)cc2)ccc(C(C)=O)c1O	inactive	–
C[C@H]1C[C@@H]2[C@H]([C@@H](O)C[C@@]3(C)[C@H]2CC[C@]3(O)C(=O)CO)[C@@]2(C)C=CC(=O)C=C12	–	58.7 µM (active)
O=c1cc(-c2ccccc2)oc2cc(O)cc(O)c12	inactive	–

Biological target: PGR (gene 5241) (UniProt P06401)
Assay: TOX21_PR_BLA_Followup_Antagonist_ratio: Tox21 HEK293 Progesterone Receptor (PR) Antagonism Beta-lactamase Follow-Up Assay, Ratio (AID 2283934)
In short: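 PR-UAS-bla HEK293T cells, 3,000/well in 2% charcoal-stripped FBS, given compound plus 1nM R5020 agonist for 16 hr at 37C. Beta-lactamase FRET substrate 2 hours, ratio cleaved/uncleaved fluorescence; viability by CellTiter-Glo in same wells.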

Structure (SMILES)	AC50	outcome
C#C[C@]1(O)CC[C@H]2[C@@H]3CCC4=Cc5oncc5C[C@]4(C)[C@H]3CC[C@@]21C	0.0919 µM (active)	–
O=C(Oc1ccccc1)c1ccc(O)cc1	–	inactive
CCCc1c(OCCCOc2ccc(OCC(=O)O)cc2)ccc(C(C)=O)c1O	31.5 µM (active)	–
COC(=O)C1=C(C)NC(C)=C(C(=O)OCCN(C)Cc2ccccc2)C1c1cccc([N+](=O)[O-])c1 (configuration not stated)	25 µM (active)	–
C[C@H]1C[C@@H]2[C@H]([C@@H](O)C[C@@]3(C)[C@H]2CC[C@]3(O)C(=O)CO)[C@@]2(C)C=CC(=O)C=C12	–	inactive
CC(=O)[C@H]1CC[C@H]2[C@@H]3CC=C4C[C@@H](O)CC[C@]4(C)[C@H]3CC[C@]12C	–	inactive
C[C@]12CC[C@H]3[C@@H](CCC4=CC(=O)CC[C@@]43C)[C@@H]1CC[C@@H]2C(=O)CO	–	inactive
C[C@H]1C[C@H]2[C@@H]3CCC4=CC(=O)C=C[C@]4(C)[C@@]3(F)[C@@H](O)C[C@]2(C)[C@@]1(O)C(=O)COP(=O)(O)O	–	inactive
O=c1cc(-c2ccccc2)oc2cc(O)cc(O)c12	8.76 µM (active)	–

Tested on: not listed separately
Assay: TOX21_PR_BLA_Followup_Agonist_viability: Viability Assessment in the Tox21 HEK293 Progesterone Receptor (PR) Agonism Beta-lactamase Follow-Up Assay (AID 2283935);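 further: signal loss means lower viability so actives are cytotoxic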
In short: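 PR-UAS-bla HEK293T cells in 2% charcoal-stripped FBS medium, plated 6 hr before compound addition, exposed 16 hr at 37C. Viability read by CellTiter-Glo ATP luminescence after 30 min at room temperature, in the same wells as the beta-lactamase readout.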

Structure (SMILES)	outcome	AC50
C#C[C@]1(O)CC[C@H]2[C@@H]3CCC4=Cc5oncc5C[C@]4(C)[C@H]3CC[C@@]21C	inactive	–
O=C(Oc1ccccc1)c1ccc(O)cc1	inactive	–
CCCc1c(OCCCOc2ccc(OCC(=O)O)cc2)ccc(C(C)=O)c1O	inactive	–
COC(=O)C1=C(C)NC(C)=C(C(=O)OCCN(C)Cc2ccccc2)C1c1cccc([N+](=O)[O-])c1 (configuration not stated)	–	79.9 µM (active)
C[C@H]1C[C@@H]2[C@H]([C@@H](O)C[C@@]3(C)[C@H]2CC[C@]3(O)C(=O)CO)[C@@]2(C)C=CC(=O)C=C12	inactive	–
CC(=O)[C@H]1CC[C@H]2[C@@H]3CC=C4C[C@@H](O)CC[C@]4(C)[C@H]3CC[C@]12C	inactive	–
C[C@]12CC[C@H]3[C@@H](CCC4=CC(=O)CC[C@@]43C)[C@@H]1CC[C@@H]2C(=O)CO	inactive	–
C[C@H]1C[C@H]2[C@@H]3CCC4=CC(=O)C=C[C@]4(C)[C@@]3(F)[C@@H](O)C[C@]2(C)[C@@]1(O)C(=O)COP(=O)(O)O	inactive	–
O=c1cc(-c2ccccc2)oc2cc(O)cc(O)c12	inactive	–

Tested on: not listed separately
Assay: TOX21_PR_BLA_Followup_Antagonist_viability: Viability Assessment in the Tox21 HEK293 Progesterone Receptor (PR) Antagonism Beta-lactamase Follow-Up Assay (AID 2283936);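 further: hits lower the luminescence signal meaning cytotoxicity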
In short: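 PR-UAS-bla HEK293T cells (3,000/well, 2% charcoal-stripped FBS) given compound plus R5020 agonist, 16 h at 37C. CellTiter-Glo added after bla read, 30 min at room temperature; luminescence loss indicates cytotoxicity.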

Structure (SMILES)	outcome	AC50
C#C[C@]1(O)CC[C@H]2[C@@H]3CCC4=Cc5oncc5C[C@]4(C)[C@H]3CC[C@@]21C	inactive	–
O=C(Oc1ccccc1)c1ccc(O)cc1	inactive	–
CCCc1c(OCCCOc2ccc(OCC(=O)O)cc2)ccc(C(C)=O)c1O	inactive	–
COC(=O)C1=C(C)NC(C)=C(C(=O)OCCN(C)Cc2ccccc2)C1c1cccc([N+](=O)[O-])c1 (configuration not stated)	–	72.7 µM (active)
C[C@H]1C[C@@H]2[C@H]([C@@H](O)C[C@@]3(C)[C@H]2CC[C@]3(O)C(=O)CO)[C@@]2(C)C=CC(=O)C=C12	inactive	–
CC(=O)[C@H]1CC[C@H]2[C@@H]3CC=C4C[C@@H](O)CC[C@]4(C)[C@H]3CC[C@]12C	inactive	–
C[C@]12CC[C@H]3[C@@H](CCC4=CC(=O)CC[C@@]43C)[C@@H]1CC[C@@H]2C(=O)CO	inactive	–
C[C@H]1C[C@H]2[C@@H]3CCC4=CC(=O)C=C[C@]4(C)[C@@]3(F)[C@@H](O)C[C@]2(C)[C@@]1(O)C(=O)COP(=O)(O)O	inactive	–
O=c1cc(-c2ccccc2)oc2cc(O)cc(O)c12	inactive	–

Biological target: PGR (gene 5241) (UniProt P06401)
Assay: TOX21_PR_LUC_Followup_Agonist: Tox21 HEK293 Progesterone Receptor (PR) Agonism Luciferase Follow-Up Assay (AID 2283937; active means hit-call score of the fitted dose curve at least 0.9, where 1 is the maximum; inactive means score below 0.9)
In short: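 HEK293-PR-A-luc cells, conditioned 5 days in 10% charcoal-stripped FBS medium, seeded 3,000/well for 5 h, then compound-treated 16 h at 37C. ONE-Glo luminescence read after 30 min at room temperature; gain of signal versus DMSO.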

Structure (SMILES)	outcome	AC50
CCCc1c(OCCCOc2ccc(OCC(=O)O)cc2)ccc(C(C)=O)c1O	inactive	–
C[C@H]1C[C@@H]2[C@H]([C@@H](O)C[C@@]3(C)[C@H]2CC[C@]3(O)C(=O)CO)[C@@]2(C)C=CC(=O)C=C12	–	0.334 µM (active)
O=c1cc(-c2ccccc2)oc2cc(O)cc(O)c12	–	31 µM (active)

Biological target: PGR (gene 5241) (UniProt P06401)
Assay: TOX21_PR_LUC_Followup_Antagonist: Tox21 HEK293 Progesterone Receptor (PR) Antagonism Luciferase Follow-Up Assay (AID 2283938);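 further: curve fitted upward as signal gain over DMSO baseline despite antagonist label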
In short: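 Luminescence from ONE-Glo reagent, measured after 30 min at room temperature, served as readout. Cells (HEK293 carrying PR-A-luc) had been treated 16 h at 37C with DMSO-dissolved compounds. Activity was fitted against DMSO controls.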

Structure (SMILES)	outcome	AC50
C#C[C@]1(O)CC[C@H]2[C@@H]3CCC4=Cc5oncc5C[C@]4(C)[C@H]3CC[C@@]21C	inactive	–
CCCc1c(OCCCOc2ccc(OCC(=O)O)cc2)ccc(C(C)=O)c1O	–	63.6 µM (active)
COC(=O)C1=C(C)NC(C)=C(C(=O)OCCN(C)Cc2ccccc2)C1c1cccc([N+](=O)[O-])c1 (configuration not stated)	–	21.8 µM (active)
CC(=O)[C@H]1CC[C@H]2[C@@H]3CC=C4C[C@@H](O)CC[C@]4(C)[C@H]3CC[C@]12C	inactive	–
C[C@]12CC[C@H]3[C@@H](CCC4=CC(=O)CC[C@@]43C)[C@@H]1CC[C@@H]2C(=O)CO	inactive	–
O=c1cc(-c2ccccc2)oc2cc(O)cc(O)c12	inactive	–

Biological target: Thyroid hormone receptor alpha (Rattus norvegicus) + Thyroid hormone receptor beta (Rattus norvegicus) (UniProt P18113+P63059)
Assay: TOX21_TR_LUC_GH3_Agonist_Followup: Tox21 GH3 Thyroid Hormone Receptor Agonism Luciferase Follow-Up Assay (AID 2283939)
In short: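 Rat GH3 cells (1,500/well) in serum-free assay medium, treated with 15-point series, 92 uM to 5 nM final, for 24 h at 37C. Luciferase via ONE-Glo luminescence; gain of signal fitted against DMSO, T3 positive control.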

Chain of Thyroid hormone receptor alpha (Rattus norvegicus) + Thyroid hormone receptor beta (Rattus norvegicus) (P63059 whole entry, looked up): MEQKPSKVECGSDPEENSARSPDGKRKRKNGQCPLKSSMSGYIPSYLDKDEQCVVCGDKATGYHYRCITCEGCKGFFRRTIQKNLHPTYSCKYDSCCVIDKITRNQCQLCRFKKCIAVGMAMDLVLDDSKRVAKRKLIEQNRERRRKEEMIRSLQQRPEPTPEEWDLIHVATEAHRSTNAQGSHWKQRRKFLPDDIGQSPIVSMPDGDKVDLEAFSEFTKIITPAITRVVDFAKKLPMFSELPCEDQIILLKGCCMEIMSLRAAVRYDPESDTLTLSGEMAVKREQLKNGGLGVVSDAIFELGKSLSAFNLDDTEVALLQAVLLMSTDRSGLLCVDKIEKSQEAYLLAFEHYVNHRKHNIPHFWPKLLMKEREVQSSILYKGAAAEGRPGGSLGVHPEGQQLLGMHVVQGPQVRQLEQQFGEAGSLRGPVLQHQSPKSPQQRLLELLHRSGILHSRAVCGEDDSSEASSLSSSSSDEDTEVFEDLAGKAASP
Chain of Thyroid hormone receptor alpha (Rattus norvegicus) + Thyroid hormone receptor beta (Rattus norvegicus) (P18113 whole entry, looked up): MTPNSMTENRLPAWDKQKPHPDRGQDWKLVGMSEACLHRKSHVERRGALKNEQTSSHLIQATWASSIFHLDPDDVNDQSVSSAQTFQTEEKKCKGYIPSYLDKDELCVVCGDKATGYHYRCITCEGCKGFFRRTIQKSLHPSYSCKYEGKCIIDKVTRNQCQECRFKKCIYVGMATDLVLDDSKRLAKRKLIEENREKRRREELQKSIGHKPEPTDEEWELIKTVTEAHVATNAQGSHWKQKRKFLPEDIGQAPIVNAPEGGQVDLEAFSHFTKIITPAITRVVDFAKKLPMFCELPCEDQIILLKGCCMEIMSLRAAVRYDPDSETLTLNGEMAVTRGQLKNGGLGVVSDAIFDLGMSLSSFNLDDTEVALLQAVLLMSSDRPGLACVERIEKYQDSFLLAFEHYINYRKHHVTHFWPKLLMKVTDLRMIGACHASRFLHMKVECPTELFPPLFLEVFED

Structure (SMILES)	outcome	AC50
Cc1cccc(C)c1[N+](=O)[O-]	inactive	–
CC(CCO)CCCC(C)(C)O (configuration not stated)	–	1.44 µM (active)
CC(=O)OCCC(C)CC(C)(C)C (configuration not stated)	inactive	–
